Data as given in PubChem BioAssay (NCATS).
Results filed as inconclusive are left out. Entries that show only a call come without a potency. Active and inactive are the calls of the source. Calls follow the shape of the dose curve; as a rule, active = well fitted curve in the direction sought with a large enough effect; inconclusive = small, poorly fitted or top-dose-only effect, or another doubt; inactive = no such curve, though single readings can be large; an effect the other way counts as inactive or inconclusive.

Target: Transient receptor potential cation channel subfamily V member 1 (Homo sapiens) (UniProt Q8NER1)
Sequence (Q8NER1 whole entry, looked up): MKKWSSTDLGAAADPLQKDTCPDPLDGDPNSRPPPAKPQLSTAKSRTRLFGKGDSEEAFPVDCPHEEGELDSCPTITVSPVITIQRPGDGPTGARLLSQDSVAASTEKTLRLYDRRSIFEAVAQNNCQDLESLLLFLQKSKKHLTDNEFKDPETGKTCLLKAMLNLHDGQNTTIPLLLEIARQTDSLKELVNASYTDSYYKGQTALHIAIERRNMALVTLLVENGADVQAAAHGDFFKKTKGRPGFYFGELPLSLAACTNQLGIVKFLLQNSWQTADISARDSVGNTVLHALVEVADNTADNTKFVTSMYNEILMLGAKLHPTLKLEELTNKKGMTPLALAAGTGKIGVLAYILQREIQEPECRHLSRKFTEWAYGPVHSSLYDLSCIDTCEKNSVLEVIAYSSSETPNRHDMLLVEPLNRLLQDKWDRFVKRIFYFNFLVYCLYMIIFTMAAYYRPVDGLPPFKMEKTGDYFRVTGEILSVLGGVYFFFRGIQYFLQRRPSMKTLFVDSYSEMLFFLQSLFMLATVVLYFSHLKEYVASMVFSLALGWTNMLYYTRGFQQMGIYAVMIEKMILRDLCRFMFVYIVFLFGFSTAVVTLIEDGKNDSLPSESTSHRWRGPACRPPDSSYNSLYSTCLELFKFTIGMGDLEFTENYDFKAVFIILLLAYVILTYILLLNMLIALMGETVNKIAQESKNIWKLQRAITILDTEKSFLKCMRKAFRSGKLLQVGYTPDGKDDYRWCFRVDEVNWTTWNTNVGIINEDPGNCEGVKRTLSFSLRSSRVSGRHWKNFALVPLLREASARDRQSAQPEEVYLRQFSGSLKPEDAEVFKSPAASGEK
Test: HTS Assay for Compounds that Act as Enhancers of the Vanilloid Receptor 1 (AID 488979)
Settings: TRPV1-expressing cells, enhancer of channel activity, stimulated with capsaicin at EC20; series mostly up to 41.7 µM
Summary of the method: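 Calcium influx kinetics via Fluo-8 (480/520 nm) in TRPV1-expressing cells, 2000/well cultured overnight at 35.5C. Compound-alone read 3 min (agonist phase), followed by EC20 capsaicin challenge for 2 min (enhancer phase).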

SMILES	outcome
CNC(=O)c1cc2c(cn1)[nH]c1ccccc12	inactive
O=C1Nc2ccc(I)cc2/C1=C/c1cc(Br)c(O)c(Br)c1	inactive
CCCCCC(O)CCCC(=O)O (stereo not given)	inactive
Cn1c(=O)[nH]c2ncn(C)c2c1=O	inactive
CC#CCOC(=O)c1c(C)nc2sc3c(c2c1N)CCC(O)C3 (stereo not given)	inactive
CCn1c(=O)[nH]c2cc(Cl)c(Cl)cc21	inactive
CCCc1c(-c2ccc(O)cc2)nn(-c2ccc(O)cc2)c1-c1ccc(O)cc1	inactive
N[C@H](C(=O)O)[C@H]1C[C@@H]1C(=O)O	inactive
CC1=C(/C=C/C(C)=C/C=C/C(C)=C\C(=O)O)C(C)(C)CCC1	inactive
C=CCN1CCc2cc(O)c(O)cc2C(c2ccccc2)C1 (stereo not given)	inactive
C=CCN1CCc2c(cc(O)c(O)c2Br)[C@@H](c2ccccc2)C1	inactive
Nc1nc2[nH]c(=O)cnc2c(=O)[nH]1	inactive
N=S(=O)(O)Cc1noc2ccccc12	inactive
CC(N)(Cc1ccc(O)c(O)c1)C(=O)O (stereo not given)	inactive

Target: Thyrotropin receptor (Homo sapiens) (UniProt P16473)
Sequence (P16473 whole entry, looked up): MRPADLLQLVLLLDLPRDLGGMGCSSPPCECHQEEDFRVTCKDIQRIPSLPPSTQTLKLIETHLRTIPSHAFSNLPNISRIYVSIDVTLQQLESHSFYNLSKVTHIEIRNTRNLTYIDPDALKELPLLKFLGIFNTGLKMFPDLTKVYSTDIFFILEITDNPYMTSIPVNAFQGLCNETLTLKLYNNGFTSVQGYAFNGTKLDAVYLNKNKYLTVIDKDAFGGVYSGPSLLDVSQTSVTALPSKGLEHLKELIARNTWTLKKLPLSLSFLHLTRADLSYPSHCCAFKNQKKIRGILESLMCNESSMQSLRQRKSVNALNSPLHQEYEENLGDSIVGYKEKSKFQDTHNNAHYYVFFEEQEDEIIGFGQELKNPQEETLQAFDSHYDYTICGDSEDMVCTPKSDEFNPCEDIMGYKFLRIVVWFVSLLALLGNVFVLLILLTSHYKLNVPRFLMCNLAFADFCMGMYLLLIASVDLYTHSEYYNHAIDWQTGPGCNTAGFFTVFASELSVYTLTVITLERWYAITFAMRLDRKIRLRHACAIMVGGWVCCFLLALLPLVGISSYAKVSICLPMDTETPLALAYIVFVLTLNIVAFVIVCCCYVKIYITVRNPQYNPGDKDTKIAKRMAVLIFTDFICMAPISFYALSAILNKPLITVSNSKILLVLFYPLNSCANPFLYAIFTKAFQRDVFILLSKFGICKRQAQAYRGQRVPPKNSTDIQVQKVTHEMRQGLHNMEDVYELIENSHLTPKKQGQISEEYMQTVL
Test: qHTS Assay for Antagonists of the Thyroid Stimulating Hormone Receptor (AID 488980)
Settings: TSHR-expressing cells, cAMP antagonist read-out; series mostly up to 57.5 µM
Summary of the method: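 Cells expressing human TSHR (HEK293) are dispensed in HBSS/HEPES containing 70 uM RO 20-1724, compound is added, then TSH at EC80 (4 nM final). Antibody in lysis buffer follows, 30 minutes at room temperature before HTRF detection.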

SMILES	outcome
O=S(=O)(c1cccc2c(Cl)cccc12)N1CCCNCC1	inactive
N#CC(C#N)=C(N)/C(C#N)=C/c1ccc(O)cc1	inactive
CN1CCCC1CCOC(C)(c1ccccc1)c1ccc(Cl)cc1 (stereo not given)	inactive
CN(C)S(=O)(=O)c1ccc2c(c1)/C(=C/c1cc3c([nH]1)CCCC3)C(=O)N2	inactive
CCCCCCCCCC(=O)NC(CN1CCOCC1)[C@H](O)c1ccccc1 (stereo not given in full)	inactive
Nc1ccc2c3c(cccc13)C(=O)NC2=O	inactive
NCCNS(=O)(=O)c1cccc2c(Cl)cccc12	inactive
N#CC(=C(\N)Sc1ccccc1N)/C(C#N)=C(/N)Sc1ccccc1N	inactive
Fc1ccc(CN(C2=NCCN2)c2c(Cl)cccc2Cl)cc1	inactive
COc1cc(CNC(=O)CCCCCCC(C)C)ccc1O	inactive
CN1C2CCC1CC(OC(c1ccccc1)c1ccccc1)C2 (stereo not given)	inactive
O[Si](CCCN1CCCCC1)(c1ccc(F)cc1)C1CCCCC1 (stereo not given)	inactive

Target: D(1A) dopamine receptor (Homo sapiens) (UniProt P21728)
Sequence (P21728 whole entry, looked up): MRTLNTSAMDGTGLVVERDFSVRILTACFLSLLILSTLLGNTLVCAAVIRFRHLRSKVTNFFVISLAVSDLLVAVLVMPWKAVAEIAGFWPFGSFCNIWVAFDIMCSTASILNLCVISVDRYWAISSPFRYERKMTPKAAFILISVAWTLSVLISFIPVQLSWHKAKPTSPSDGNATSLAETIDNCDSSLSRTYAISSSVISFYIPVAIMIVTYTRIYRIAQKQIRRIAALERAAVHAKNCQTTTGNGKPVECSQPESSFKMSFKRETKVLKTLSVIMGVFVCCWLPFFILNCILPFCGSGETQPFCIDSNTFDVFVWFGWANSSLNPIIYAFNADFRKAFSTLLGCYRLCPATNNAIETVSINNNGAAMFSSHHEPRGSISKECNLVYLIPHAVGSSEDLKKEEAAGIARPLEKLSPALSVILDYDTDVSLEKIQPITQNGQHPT
Test: HTS Assay for Allosteric Agonists of the Human D1 Dopamine Receptor: Primary Screen for Agonists (AID 488981); also: potency is read from the fitted curve at half-maximal effect
Settings: Inducible HEK293 T-REx D1 cells, calcium-flux fluorescence, 180 s kinetic; series mostly up to 41.8 µM
Summary of the method: (§1)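 Calcium flux in an inducible, force-coupled HEK293 Trex D1 line (overnight at 30 C): agonist mode is the 180 s kinetic read after compound; potentiator mode is the following 180 s read after dopamine at EC20.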

SMILES	Potency
CNC(=O)c1cc2c(cn1)[nH]c1ccccc12	inactive
O=S(=O)(c1cccc2c(Cl)cccc12)N1CCCNCC1	inactive
N#CC(C#N)=C(N)/C(C#N)=C/c1ccc(O)cc1	inactive
CCCCCC(O)CCCC(=O)O (stereo not given)	inactive
Cn1c(=O)[nH]c2ncn(C)c2c1=O	inactive
CN1CCCC1CCOC(C)(c1ccccc1)c1ccc(Cl)cc1 (stereo not given)	inactive
CCCn1c(=O)c(C)cn2nc(N)nc12	inactive
CN(C)S(=O)(=O)c1ccc2c(c1)/C(=C/c1cc3c([nH]1)CCCC3)C(=O)N2	12.6 µM (active)
Nc1ccc2c3c(cccc13)C(=O)NC2=O	11.2 µM (active)
Cc1cc(Cn2cnc3c2C[C@@H](C(=O)O)N(C(=O)C(c2ccccc2)c2ccccc2)C3)ccc1N	inactive
CN1CC(O)C(O)C(O)C1CO (stereo not given)	inactive
NCCNS(=O)(=O)c1cccc2c(Cl)cccc12	inactive
CC#CCOC(=O)c1c(C)nc2sc3c(c2c1N)CCC(O)C3 (stereo not given)	inactive
Cc1nc2n(c(=O)c1CCN1CCC(c3noc4cc(F)ccc34)CC1)CCCC2O (stereo not given)	inactive
CC(=O)SC1CC2=CC(=O)CC[C@]2(C)C2CC[C@@]3(C)C(CC[C@@]34CCC(=O)O4)C12 (stereo not given in full)	inactive
CCn1c(=O)[nH]c2cc(Cl)c(Cl)cc21	inactive
N#CC(=C(\N)Sc1ccccc1N)/C(C#N)=C(/N)Sc1ccccc1N	inactive

SMILES	Potency
N[C@H](C(=O)O)[C@H](Cc1ccccc1)C(=O)O	inactive
CCCc1c(-c2ccc(O)cc2)nn(-c2ccc(O)cc2)c1-c1ccc(O)cc1	inactive
CSC(=N)N	inactive
CC(C)[C@@H]1CC[C@@H](C)C[C@@H]1P(=O)(c1ccccc1)c1ccccc1	inactive
Fc1ccc(CN(C2=NCCN2)c2c(Cl)cccc2Cl)cc1	inactive
N[C@H](C(=O)O)[C@H]1C[C@@H]1C(=O)O	inactive
CC1=C(/C=C/C(C)=C/C=C/C(C)=C\C(=O)O)C(C)(C)CCC1	inactive
COc1cc(CNC(=O)CCCCCCC(C)C)ccc1O	inactive
CN1C2CCC1CC(OC(c1ccccc1)c1ccccc1)C2 (stereo not given)	inactive
C=CCN1CCc2cc(O)c(O)cc2C(c2ccccc2)C1 (stereo not given)	inactive
Nc1nc2[nH]c(=O)cnc2c(=O)[nH]1	inactive
COc1ccc(CCn2nnnc2C2(c3ccc(C)cc3)CC2)cc1	inactive
Nc1ncnc2c1nc(Br)n2C1OC2COP(=O)(O)O[C@@H]2C1O (stereo not given in full)	inactive
Oc1ccc(/C=C/c2ccc(/C=C/c3ccc(O)cc3)c(Br)c2)cc1	inactive
CC(O)C(O)[C@H]1CNc2nc(N)[nH]c(=O)c2N1 (stereo not given in full)	inactive
N=S(=O)(O)Cc1noc2ccccc12	inactive
CC(N)(Cc1ccc(O)c(O)c1)C(=O)O (stereo not given)	inactive

Target: D(1A) dopamine receptor (Homo sapiens) (UniProt P21728)
Test: HTS Assay for Allosteric Agonists of the Human D1 Dopamine Receptor: Primary Screen for Potentiators (AID 488982)
Settings: HEK293 T-REx D1 inducible cells, calcium flux, kinetic fluorescence; series mostly up to 8.37 µM
Summary of the method: as §1

SMILES	Potency
CNC(=O)c1cc2c(cn1)[nH]c1ccccc12	inactive
O=C1Nc2ccc(I)cc2/C1=C/c1cc(Br)c(O)c(Br)c1	inactive
O=S(=O)(c1cccc2c(Cl)cccc12)N1CCCNCC1	inactive
N#CC(C#N)=C(N)/C(C#N)=C/c1ccc(O)cc1	inactive
CCCCCC(O)CCCC(=O)O (stereo not given)	inactive
Cn1c(=O)[nH]c2ncn(C)c2c1=O	inactive
CCCn1c(=O)c(C)cn2nc(N)nc12	inactive
CN(C)S(=O)(=O)c1ccc2c(c1)/C(=C/c1cc3c([nH]1)CCCC3)C(=O)N2	inactive
CCCCCCCCCC(=O)NC(CN1CCOCC1)[C@H](O)c1ccccc1 (stereo not given in full)	inactive
Cc1cc(Cn2cnc3c2C[C@@H](C(=O)O)N(C(=O)C(c2ccccc2)c2ccccc2)C3)ccc1N	inactive
CN1CC(O)C(O)C(O)C1CO (stereo not given)	inactive
NCCNS(=O)(=O)c1cccc2c(Cl)cccc12	inactive
CC#CCOC(=O)c1c(C)nc2sc3c(c2c1N)CCC(O)C3 (stereo not given)	inactive
Cc1nc2n(c(=O)c1CCN1CCC(c3noc4cc(F)ccc34)CC1)CCCC2O (stereo not given)	inactive
CC(=O)SC1CC2=CC(=O)CC[C@]2(C)C2CC[C@@]3(C)C(CC[C@@]34CCC(=O)O4)C12 (stereo not given in full)	inactive
CCn1c(=O)[nH]c2cc(Cl)c(Cl)cc21	inactive
N#CC(=C(\N)Sc1ccccc1N)/C(C#N)=C(/N)Sc1ccccc1N	inactive
N[C@H](C(=O)O)[C@H](Cc1ccccc1)C(=O)O	inactive

SMILES	Potency
CCCc1c(-c2ccc(O)cc2)nn(-c2ccc(O)cc2)c1-c1ccc(O)cc1	inactive
CSC(=N)N	inactive
CC(C)[C@@H]1CC[C@@H](C)C[C@@H]1P(=O)(c1ccccc1)c1ccccc1	inactive
Fc1ccc(CN(C2=NCCN2)c2c(Cl)cccc2Cl)cc1	inactive
N[C@H](C(=O)O)[C@H]1C[C@@H]1C(=O)O	inactive
CC1=C(/C=C/C(C)=C/C=C/C(C)=C\C(=O)O)C(C)(C)CCC1	inactive
COc1cc(CNC(=O)CCCCCCC(C)C)ccc1O	inactive
CN1C2CCC1CC(OC(c1ccccc1)c1ccccc1)C2 (stereo not given)	inactive
C=CCN1CCc2cc(O)c(O)cc2C(c2ccccc2)C1 (stereo not given)	inactive
C=CCN1CCc2c(cc(O)c(O)c2Br)[C@@H](c2ccccc2)C1	inactive
Nc1nc2[nH]c(=O)cnc2c(=O)[nH]1	inactive
COc1ccc(CCn2nnnc2C2(c3ccc(C)cc3)CC2)cc1	inactive
Nc1ncnc2c1nc(Br)n2C1OC2COP(=O)(O)O[C@@H]2C1O (stereo not given in full)	inactive
Oc1ccc(/C=C/c2ccc(/C=C/c3ccc(O)cc3)c(Br)c2)cc1	inactive
CC(O)C(O)[C@H]1CNc2nc(N)[nH]c(=O)c2N1 (stereo not given in full)	inactive
O[Si](CCCN1CCCCC1)(c1ccc(F)cc1)C1CCCCC1 (stereo not given)	inactive
N=S(=O)(O)Cc1noc2ccccc12	inactive
